# Compounds without any hit were thinned out: in the full panel of roughly 83,000, 20% have a hit.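 Cell lines were cultured in 96-well plates, exposed to a single compound concentration, and assessed for percent growth 48 hours later.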 Values without a mark were called inactive. Activity calls are given as the source filed them. The calls were made as follows: active = growth percent below 10; inactive = the rest.
# How the values were obtained:
# Assay in all cases: NCI-60 one-dose screen, 48 h (100 = growth as untreated, 0 = no growth, -100 = all killed)
# Details in all cases: 10 µM unless noted
# DU-145 prostate = tested on: DU-145 prostate
# K-562 leukemia = tested on: K-562 leukemia
# MALME-3M melanoma = tested on: MALME-3M melanoma
# MDA-MB-231 breast = tested on: MDA-MB-231 breast
# RXF 393 renal = tested on: RXF 393 renal
# SF-268 CNS = tested on: SF-268 CNS
# SF-295 CNS = tested on: SF-295 CNS
# SF-539 CNS = tested on: SF-539 CNS
# UACC-257 melanoma = tested on: UACC-257 melanoma
# M14 melanoma = tested on: M14 melanoma
# HCT-15 colon = tested on: HCT-15 colon
# HT29 colon = tested on: HT29 colon
# SNB-75 CNS = tested on: SNB-75 CNS
# SNB-19 CNS = tested on: SNB-19 CNS
# U251 CNS = tested on: U251 CNS
# PC-3 prostate = tested on: PC-3 prostate
# SK-MEL-5 melanoma = tested on: SK-MEL-5 melanoma
# UACC-62 melanoma = tested on: UACC-62 melanoma
# LOX IMVI melanoma = tested on: LOX IMVI melanoma
# SK-MEL-28 melanoma = tested on: SK-MEL-28 melanoma
Structure (SMILES),growth (DU-145 prostate),growth (K-562 leukemia),growth (MALME-3M melanoma),growth (MDA-MB-231 breast),growth (RXF 393 renal),growth (SF-268 CNS),growth (SF-295 CNS),growth (SF-539 CNS),growth (UACC-257 melanoma),growth (M14 melanoma),growth (HCT-15 colon),growth (HT29 colon),growth (SNB-75 CNS),growth (SNB-19 CNS),growth (U251 CNS),growth (PC-3 prostate),growth (SK-MEL-5 melanoma),growth (UACC-62 melanoma),growth (LOX IMVI melanoma),growth (SK-MEL-28 melanoma)
O=S(=O)(NCCCNc1nccc(-c2c(-c3ccc(F)c(O)c3)nc3occn23)n1)c1ccc(Cl)cc1,73.5%,45.8%,5.66% (active),40.4%,30.8%,66.5%,103%,87.5%,33.8%,19.6%,73.2%,54.4%,95.6%,97%,94%,56.8%,33.2%,11.7%,36.2%,30%
O=C(Nc1ccc(Oc2cccc(Cl)c2)c(Cl)c1)c1cnccn1,22.7%,13.2%,53.4%,31.7%,-4.58% (active),54.3%,41.2%,-35.2% (active),72.4%,19.8%,23.3%,2.14% (active),-20.9% (active),33.5%,16.5%,11.1%,25.8%,28.4%,29.9%,64.9%
C[C@@H](CO)[C@@H]1CCC=C2CC[C@]3(C)[C@H](CC[C@@H]4[C@@]5(C)CCCNC(C)(C)[C@@H]5CC[C@]43C)[C@H]21,62.4%,-19.9% (active),46.6%,59.9%,68%,82.2%,93.7%,57.8%,30.4%,30.9%,-5.42% (active),1.93% (active),92.3%,88.4%,18.8%,47.1%,72.2%,80.3%,-52.2% (active),70.5%
O=C(Nc1cccc2ccccc12)NC1CC1,141%,107%,123%,113%,107%,120%,116%,122%,106%,103%,112%,114%,83.6%,107%,101%,97.4%,103%,99.8%,101%,105%
CCN1CCN(C(=O)[C@]23CCC(C)(C)C[C@@H]2C2=CC[C@@H]4[C@@]5(C)CCC(=O)C(C)(C)[C@@H]5CC[C@@]4(C)[C@]2(C)CC3)CC1,76.6%,21.1%,40.5%,56.5%,61%,41.5%,76.3%,48.9%,32.8%,57.1%,33.6%,8.29% (active),15.6%,71.1%,46.8%,26.1%,49.2%,47.3%,43.8%,64.3%
COCCNC(=O)Nc1ccc2nc(-c3cccs3)c(-c3cccs3)nc2c1,96.2%,83.3%,94.8%,92.3%,82.5%,102%,78.6%,85.6%,103%,103%,90.9%,87.8%,81.6%,95.5%,96.7%,79.2%,89.5%,85.1%,82.8%,96.7%
O=C(N/N=C/c1c(Cl)cccc1Cl)c1cccnc1Nc1cccc(C(F)(F)F)c1,49.3%,73.9%,54.3%,55.9%,68.1%,39.3%,28.8%,34.1%,56%,37.3%,26%,40.4%,63.1%,27.7%,16.4%,24.3%,20.5%,17.2%,25.8%,107%
CCC(C)(C)C(=O)O[C@H]1C[C@@H](C)C=C2C=C[C@H](C)[C@H](CC[C@@H]3CC(SCCN)CC(=O)O3)[C@H]21 (stereo not given in full),98.7%,51.2%,86.2%,88.7%,86.8%,96.3%,106%,76.2%,78%,60.1%,100%,75%,95.5%,93%,87.5%,44.3%,89.4%,84.3%,75.8%,102%
COC(=O)c1c(C)c2n(c1C)C(=O)C(c1ccccc1)=C2,97.9%,74.8%,82.1%,60.5%,82.3%,103%,79.9%,87.6%,18.1%,86.3%,80.4%,87.1%,53.2%,85.7%,93.2%,84.4%,84.2%,58.7%,73.8%,91.2%
CC(C)(Sc1cc(C(C)(C)C)c(O)c(C(C)(C)C)c1)Sc1cc(C(C)(C)C)c(OC(=O)CCCC(=O)O)c(C(C)(C)C)c1,59.4%,41.6%,75.4%,74.2%,73.3%,63.1%,50.4%,62.7%,74.6%,54.6%,27.8%,40.8%,112%,57.1%,47.1%,33.9%,54.1%,26.1%,59%,70.6%
C#COc1cccc(Nc2c(C#N)cnc3ncc(NC(=O)CCl)cc23)c1,33.2% [6.25 µM],6.93% [6.25 µM] (active),76.9% [6.25 µM],20.9% [6.25 µM],54% [6.25 µM],6.32% [6.25 µM] (active),42.1% [6.25 µM],-7.95% [6.25 µM] (active),47.1% [6.25 µM],41.2% [6.25 µM],22.8% [6.25 µM],3.12% [6.25 µM] (active),54.2% [6.25 µM],11% [6.25 µM],-42.8% [6.25 µM] (active),19.6% [6.25 µM],47.7% [6.25 µM],37.5% [6.25 µM],-2.95% [6.25 µM] (active),50.8% [6.25 µM]
O=C(Nc1ccccc1)Nc1ncnc2c1ncn2-c1ccc(Cl)cc1,96.3%,99.6%,71.9%,80.8%,91.7%,97.1%,76.4%,107%,109%,98.9%,79%,80.4%,44.3%,97.1%,77.6%,104%,94.9%,89.3%,91.9%,95.5%
Cc1c(-c2ccc(O)cc2)n(Cc2ccc(OCCN3CCCCCC3)cc2)c2ccc(O)cc12,87%,-6.6% (active),69.5%,82.3%,49.9%,74.2%,99.1%,61.7%,81.6%,63.5%,20.5%,59.4%,43.4%,88.1%,56.4%,76.8%,57.2%,98.3%,39.4%,92.6%
Cc1cc(N2CCCCC2)cc(C)c1-c1csc(NC(=O)c2ccncc2)n1,77%,22.1%,59.7%,54.5%,77.6%,60%,22.5%,81.1%,33.2%,57.8%,80.5%,69%,55.7%,59.8%,63%,48.1%,-8.97% (active),45.1%,47.1%,64.9%
CCOc1ccc(NC(=O)CSc2oc(-c3ccccc3)nc2S(=O)(=O)c2ccc(C)cc2)cc1,67.3%,53%,81%,32.2%,62.1%,54.1%,48.1%,17.8%,72%,71%,63.8%,50.9%,45.3%,70.7%,41.2%,62.3%,81.2%,66.2%,54.1%,79.3%
CN(C)c1ccc(-c2c(C#N)c(N)nn2C(=O)c2ccc(NC(=O)c3ccccn3)cc2)cc1,102%,66.9%,110%,108%,117%,94.1%,99%,92%,112%,84.1%,85.2%,113%,102%,99.4%,99.3%,77.4%,101%,73.2%,65.3%,108%
CC(C)COc1nc2c(c(=O)n(C)c(=O)n2C)n1C,111%,98%,121%,108%,126%,98.5%,112%,91.8%,67.2%,108%,97%,99.8%,82.4%,99.9%,101%,102%,86.7%,93.8%,105%,106%
O=C(/C=C/c1cccc(Cl)c1)c1cccc(OCCCOc2cccc(C(=O)/C=C/c3cccc(Cl)c3)c2)c1,108%,86.9%,116%,94.9%,104%,98.8%,95.1%,106%,102%,89.9%,98.1%,96.6%,81.7%,101%,75.5%,100%,100%,80.6%,63.5%,108%
c1ccc([P+](c2ccccc2)(c2ccccc2)c2ccc3c4ccc([P+](c5ccccc5)(c5ccccc5)c5ccccc5)c5cccc(c6cccc2c63)c54)cc1,19.5%,11.8%,-13% (active),9.37% (active),42.5%,24.4%,3.75% (active),-27.1% (active),15.2%,15.4%,66.2%,8.41% (active),13.5%,12.5%,14%,17.7%,-57.6% (active),15%,3.08% (active),4.81% (active)
COc1ccc(-c2nc3c(ncc4ccc(=O)[nH]c43)s2)cc1,67.7%,93.3%,93.9%,81.5%,88.5%,76.6%,88.1%,84%,118%,74.7%,73.6%,81.1%,102%,105%,81.6%,83.4%,74.3%,88.1%,52%,87.6%
Nc1[nH]n2cc(-c3ccccc3)nc2c1N=Nc1ccc(S(N)(=O)=O)cc1,42.9%,32.9%,25.6%,20%,6.61% (active),36.5%,48%,19.6%,68.9%,31.4%,22.8%,38.8%,1.09% (active),60.4%,38.7%,32.4%,26.8%,31.3%,17.4%,45%
CCC(C)N(CCNc1cc(OC)cc2cccnc12)CC(C)C (stereo not given),112%,83.1%,119%,87.8%,122%,96.4%,110%,115%,99.8%,110%,71.7%,73.7%,109%,94.3%,99.4%,83.5%,103%,88.9%,76.9%,109%
O=[N+]([O-])c1ccc(O)cc1Br,103%,93%,102%,95.4%,107%,99.6%,89.4%,91.6%,108%,96.2%,101%,92.6%,92.7%,98.6%,103%,88.8%,93.3%,105%,95.4%,109%
COC(=O)/C=C1/SC(=Nc2cccc(OC)c2)N(CCc2c[nH]c3ccc(O)cc23)C1=O,33.1%,34.1%,79.5%,66.6%,52.6%,67%,81.4%,72.4%,57.7%,51.3%,26.4%,92%,71%,54.3%,45.4%,46%,63.6%,53.4%,23.5%,70.9%
C1CN(SSN2CCOCC2)CCO1,3.92% [100 µM] (active),15.2% [100 µM],-53.1% [100 µM] (active),-79.4% [100 µM] (active),-62.6% [100 µM] (active),-78.9% [100 µM] (active),5.96% [100 µM] (active),-37.6% [100 µM] (active),49.6% [100 µM],-7.16% [100 µM] (active),19.2% [100 µM],-50.6% [100 µM] (active),48.3% [100 µM],67% [100 µM],-28% [100 µM] (active),31.2% [100 µM],25.7% [100 µM],19.8% [100 µM],-41% [100 µM] (active),-43.3% [100 µM] (active)
C=C(C)[C@@H]1CC[C@]2(C(=O)N3CCOCC3)CC[C@]3(C)[C@H](CC[C@@H]4[C@@]5(C)C/C(=C/c6ccncc6)C(=O)C(C)(C)[C@@H]5CC[C@]43C)[C@@H]12,77.9%,38.6%,77.5%,78.6%,52.3%,66.3%,85.9%,78.5%,53.7%,75%,42.6%,33.8%,78.5%,76.9%,55.7%,25.2%,60.6%,43.1%,60%,74%
Nc1cnc(C(=O)NNc2nc3cc(F)ccc3n3cccc23)cn1,37.8%,23.7%,59.9%,35.9%,70.6%,36%,12.7%,33.9%,50.9%,23.3%,24.8%,35%,87.2%,36.1%,36.7%,47.2%,34.5%,22.7%,22%,40%
c1ccc(Cn2cc3c(c2)-c2oncc2CC3)cc1,19.6%,13.9%,86%,8.74% (active),0.371% (active),37.2%,20.3%,-9.18% (active),82.8%,19.9%,26.2%,7.96% (active),19%,35.7%,28.9%,31.9%,39.3%,23.6%,45.5%,53.9%
Cc1cccc(CNc2c3ccccc3nc3ccccc23)c1,33.9%,1.88% (active),14.1%,38.7%,-1.71% (active),52%,25.3%,11.7%,36.2%,22.8%,15.9%,5.15% (active),37%,29.7%,23.7%,24.9%,19.8%,42.8%,6.25% (active),58.8%

# — PubChem BioAssay (NCI)
